In PubChem BioAssay (NCATS):
Where “and” joins values, the source holds several entries; their conditions need not be identical. Identical values can stand only once. Records with an inconclusive call do not appear. Calls of active or inactive are those of the source. Unless noted, calls come from the whole dose curve; as a rule, active = well fitted curve in the direction sought with a large enough effect; inconclusive = small, poorly fitted or top-dose-only effect, or another doubt; inactive = no such curve, though single readings can be large; an effect the other way counts as inactive or inconclusive.

Tests used:
[1] = system: Zika virus NS2B-NS3 protease; assay: Primary screen GU AMC qHTS for Zika virus inhibitors (AID 1347154);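 note: 0% = no-inhibitor control and -100% = no-enzyme control; nearly all actives have a fitted effect of over 70% in size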
In short: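 Unlinked Zika NS2B hydrophilic domain/NS3 protease domain noncovalent complex (25 nM final) in 10 mM Tris-HCl pH 8.0, 0.01% Tween 20, with AMC peptide substrate. Fluorescence (ex 340, em 450 nm) change over 15 min, room temperature; percent inhibition fitted to 4-parameter Hill equation.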

[2] = Counterscreen qHTS for small molecule stabilizers of the endoplasmic reticulum resident proteome: GLuc-NoTag assay (AID 1508627); note: potency is the fitted concentration of half-maximal effect;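 for activity change, negative = inhibition: SH-SY5Y cells given compound then 100 nM thapsigargin to empty ER calcium; 0% = thapsigargin alone and -100% = DMSO vehicle control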
In short: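 SH-SY5Y cells stably expressing constitutively secreted GLuc (no SERCaMP tag) were pre-incubated 5 h, treated with compound for 19 h, then 100 nM thapsigargin for 4 h at 37C; medium GLuc read by coelenterazine luminescence.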

[3] = Confirmatory qHTS for small molecule stabilizers of the endoplasmic reticulum resident proteome: Secreted ER Calcium Modulated Protein (SERCaMP) assay (AID 1508628); note: nearly all actives have a fitted effect of over 40% in size; note: potency is the fitted concentration of half-maximal effect
In short: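 SH-SY5Y cells stably expressing GLuc-SERCaMP, treated 16 h with compound (primary 1.53, 7.67, 38.3 uM; confirmation 11 concentrations, up to 76.6 uM), then 100 nM thapsigargin for 4 h. Secreted Gaussia luciferase in medium read by coelenterazine luminescence.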

[4] = Cell Viability qHTS for small molecule stabilizers of the endoplasmic reticulum resident proteome (AID 1508629); conditions: cell viability counter-screen, 100 nM thapsigargin for final 4 h;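 note: human SH-SY5Y neuroblastoma cells carrying the GLuc-SERCaMP reporter; compound exposure about 46 h in total before the viability read; % is set by controls: 0 for no effect and ±100 for the full control effect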
[5] = Primary qHTS for inhibitors of nuclear receptor binding SET domain protein 2 (NSD2) in an isogenic RCH-ACV NSD2 p.E1099K mutant (9B) (AID 1645876); note: potency is the fitted concentration of half-maximal effect; nearly all actives have a fitted effect of over 70% in size
[6] = Primary qHTS for inhibitors of nuclear receptor binding SET domain protein 2 (NSD2) in an RCH-ACV wild type WT cells (2C) (AID 1645877); note: potency is the fitted concentration of half-maximal effect; nearly all actives have a fitted effect of over 70% in size
[7] = molecular target: Catechol O-methyltransferase (Homo sapiens) (UniProt P21964); assay: Confirmatory Screen for Target Class Profiling of Small Molecule Inhibitors of Methyltransferases (AID 1745852; calls by dose curve; note: potency is the fitted concentration of half-maximal effect); conditions: MTase-Glo luminescence, SAH detection, recombinant enzyme; measured here: COMT max response; stronger effect = lower value
[8] = molecular target: Guanidinoacetate N-methyltransferase (Homo sapiens) (UniProt Q14353); assay: as above; conditions: activity change, negative = inhibition: at 57.3 µM (top of the series) unless noted
[9] = molecular target: Nicotinamide N-methyltransferase (Homo sapiens) (UniProt P40261); assay: as above; conditions: MTase-Glo luminescence, SAH detection, recombinant enzyme; measured here: NNMT max response; stronger effect = lower value
[10] = molecular target: Phenylethanolamine N-methyltransferase (Homo sapiens) (UniProt P11086); assay: as above; conditions: MTase-Glo luminescence, SAH detection, recombinant enzyme; measured here: PNMT max response; stronger effect = lower value
[11] = molecular target: Glutathione peroxidase 1 (Homo sapiens) (UniProt P07203); assay: Primary qHTS Assay for Inhibitors of Recombinant Selenoprotein Glutathione Peroxidase 1 (GPX1) (AID 1845191); note: nearly all actives have a fitted effect of over 65% in size
In short: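 Recombinant GPX1 (10 nM final) was preincubated with compound for 30 min at room temperature, then reacted with 1 mM GSH, 0.5 mM CHP, 0.5 mM NADPH and 100 nM glutathione reductase; NADPH fluorescence (340/450 nm) was read at 0 and 15 min.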

[12] = qHTS to identify inhibitors of the type 1 interferon - major histocompatibility complex class I in skeletal muscle: primary screen against the NCATS Mechanism Interrogation Plate v5.0 (MIPE) Libary (AID 1347411);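 note: plate controls were vehicle for no effect and reference inhibitor for full effect; nearly all actives have a fitted effect of over 65% in size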
In short: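 Immortalized human myoblasts (C25cl48) with HiBit knocked into endogenous HLA-B*08:01 were stimulated with 4 ng/ml IFN-beta and given compounds in 11-point 1:3 titration from 46 uM. After 24 h at 37 C, lytic HiBiT luminescence was read.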

[13] = molecular target: Phospholipid hydroperoxide glutathione peroxidase GPX4 (Homo sapiens) (UniProt P36969); assay: Primary qHTS Assay for Inhibitors of Recombinant Selenoprotein Glutathione Peroxidase 4 (GPX4) (AID 1845192); conditions: outcome: dose series up to 50 µM unless noted; note: % is set by controls: 0 for no effect and ±100 for the full control effect; nearly all actives have a fitted effect of over 65% in size
In short: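 GR-coupled readout: 100 nM GR, 1 mM GSH, 0.5 mM NADPH; NADPH fluorescence (ex 340/em 450 nm) read at t=0 and after 15 min RT. GPX4 200 nM, preincubated 30 min with compound; substrate 0.5 mM CHP.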

[14] = qHTS drug screen for cell cycle checkpoint inhibitors in PARPi-resistant BRCA-mutant ovarian cancer cell lines. (AID 1963452; calls by dose curve); conditions: PEO1/OlaR viability, CellTiter-Glo luminescence, 96 h, stronger effect = lower value
In short: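 PEO1, PEO4 and PEO1/OlaR ovarian cancer cells, 600 per well, exposed 96 h at 37C to a dilution series. Viability read by CellTiter-Glo luminescence, normalized to DMSO and empty wells; activity summarized as Z-AUC.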

[15] = Primary qHTS for small molecule stabilizers of the endoplasmic reticulum resident proteome: Secreted ER Calcium Modulated Protein (SERCaMP) assay (AID 1508630); note: % is set by controls: 0 for no effect and ±100 for the full control effect
In short: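 GLuc-SERCaMP-expressing SH-SY5Y cells, pretreated 16 h with compound, are challenged with thapsigargin to empty ER calcium stores; after 4 h, coelenterazine is added directly to the medium and luminescence is imaged.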

[16] = AP1 Signaling Pathway (AID 357; active = well fitted curve in either direction with a large enough effect, not every such curve was filed as active;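 note: ME-180 reporter cells stimulated with EGF at its EC50 level; % is set by controls: 0 for no effect and ±100 for the full control effect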); conditions: ME-180 AP-1-bla reporter, EGF-induced, beta-lactamase ratio, 5 h
In short: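 Titration-series screen for positive or negative modulators of EC50 EGF-induced signaling in ME-180 cells carrying an AP-1-driven beta-lactamase reporter. After 5 hours at 37 degrees Celsius, CCF4 460nm/530nm emission ratio gave %Activity; AC50 values derived.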

[17] = Stat Signaling Pathway (AID 446; active = well fitted curve in either direction with a large enough effect, not every such curve was filed as active;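 note: ME-180 cervical cancer cells given 40 pM IL-6 alongside compound; SIE-controlled beta-lactamase reporter measured as 460/530 nm FRET emission ratio; % is set by controls: 0 for no effect and ±100 for the full control effect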); conditions: ME-180 (cervical carcinoma) SIE beta-lactamase reporter, IL-6 stimulated, 5 h
In short: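 IL-6/STAT signaling read in ME-180 cells via an SIE beta-lactamase reporter. Stimulus was 40 pM IL-6 (its AC50) for 5 hrs, so both activation and inhibition register.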

[18] = molecular target: Glucocorticoid receptor (Homo sapiens) (UniProt P04150); assay: GR-GFP Redistribution (AID 450;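 active = compounds whose dose series gives a full or clear partial fitted curve of increased nuclear translocation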; note: potency is the fitted concentration of half-maximal effect); conditions: U2OS GR-GFP nuclear translocation, laser cytometry, 2 h
[19] = molecular target: Glucocorticoid receptor (Homo sapiens) (UniProt P04150); assay: GR-EFC Redistribution (AID 451; calls by dose curve; note: potency is the fitted concentration of half-maximal effect); conditions: CHO-K1 GR-EFC translocation, beta-gal luminescence, 2 h
In short: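 CHO-K1 cells stably expressing nuclear-localized β-gal enzyme acceptor and GR fused C-terminally to the enzyme donor fragment; ligand-driven nuclear translocation restores β-gal by complementation. Compounds titrated up to 46 uM final, 2 h at 37 °C; luminescence read.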

[20] = molecular target: 3',5'-cyclic-AMP phosphodiesterase 4B (Homo sapiens) (UniProt Q07343); assay: qHTS Assay for Inhibitors of PDE-IV (AID 607; active = well fitted activation curve with a large enough effect in the main read-out, with a control signal flat, not every such curve was filed as active; note: % of control where 0% means no effect)
In short: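 Live HEK293 cells with a modified cyclic nucleotide-gated (CNG) channel report intracellular cAMP via membrane-potential dye fluorescence (ex 535/em 590 nm). Endogenous PDE-IV was targeted. Compounds were tested at up to 22.9 uM final; RO 20-1724 100 uM served as control.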

[21] = qHTS Assay for Identification of Small Molecule Agonists for Thrombopoietin (TPO) Signaling Pathway (AID 917); note: % is set by controls: 0 for no effect and ±100 for the full control effect
In short: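 Murine Ba/F3 cells stably expressing human TPO receptor and a Glycoprotein IIb promoter–luciferase reporter were IL-3-starved overnight, then treated with compounds plus TPO (26 pM final, its EC50) for 24 hrs at 37 C; luminescence was read.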

[22] = molecular target: Muscarinic acetylcholine receptor M1 (Rattus norvegicus) (UniProt P08482); assay: qHTS Assay for Antagonists of Acetylcholine Muscarinic M1 Receptor: Kinetic Measurement of Intracellular Calcium Response (AID 943); note: nearly all actives have a fitted effect of over 75% in size
In short: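 CHO cells expressing rat M1 receptor, Fluo-4 loaded, preincubated 10 min with compound, then stimulated with EC80 carbachol (100 nM final). Kinetic calcium fluorescence over 4 min; response taken as peak over basal signal.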

[23] = molecular target: Muscarinic acetylcholine receptor M1 (Rattus norvegicus) (UniProt P08482); assay: qHTS Assay for Antagonists of Acetylcholine Muscarinic M1 Receptor: Measurement of IP-One Response (AID 944); note: nearly all actives have a fitted effect of over 75% in size
In short: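 CHO cells stably expressing rat M1, pretreated 10 min with compound, then stimulated 30 min with carbachol at EC80 (200 nM) in LiCl-containing buffer pH 7.4; IP1 accumulation read by HTRF competition (665/620 nm).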

[24] = molecular target: Pyruvate kinase (Leishmania mexicana) (UniProt Q27686); assay: qHTS Validation Assay for Inhibitors of Leishmania Mexicana Pyruvate Kinase (AID 945);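 note: 0% = DMSO only neutral control wells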
In short: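 Eight-point qHTS titrations; enzyme 0.2 nM LmPYK (E451W mutant); substrates 0.5 mM PEP, 0.1 mM ADP; 7 mM MgCl2; 1 h room temperature; PKLight luminescence normalized to neutral control.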

[25] = molecular target: Alpha-galactosidase A (Homo sapiens) (UniProt P06280); assay: Counterscreen for Glucocerebrosidase Inhibitors: qHTS Assay for Human alpha-Galactosidase at pH 4.5 (AID 992); note: 0% is about no effect
In short: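 Read-out is 4-methylumbelliferone fluorescence (365 nm excitation, 440 nm emission) after a pH 10 NaOH/glycine stop. Reactions held 2 nM enzyme and 80 uM substrate at pH 4.5 for 20 min at room temperature.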

[26] = molecular target: alpha-glucosidase (Oryza sativa, rice) (UniProt Q653V4); assay: Counterscreen for Glucocerebrosidase Inhibitors: qHTS Assay for Rice alpha-Glucosidase at pH 5.0 (AID 997);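 note: 0% = full activity with enzyme and -100% = basal without enzyme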
In short: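 Rice alpha-glucosidase (4 nM final) with 400 uM 4-methylumbelliferyl-alpha-D-glucopyranoside in citrate buffer pH 5.0, 20 min at room temperature, stopped at pH 10; fluorescence 365/440 nm, compounds 0.7 nM–77 uM, AC50 from Hill fits.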

[27] = qHTS Assay for Lipid Storage Modulators (AID 1519; calls by dose curve); conditions: Drosophila S3 cells, BODIPY lipid droplet/cell ratio, laser cytometry, cells loaded with oleic acid
In short: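 Cells seeded at 5,000 per well were treated with compounds over a concentration series and loaded with oleic acid (400 uM, as added). Lipid droplet fluorescence (488 nm excitation, 500-530 nm channel) was read by laser-scanning cytometry and normalized to 20 uM Triacsin C.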

[28] = molecular target: Ubiquitin carboxyl-terminal hydrolase 1 (Homo sapiens) (UniProt O94782); assay: Inhibitors of USP1/UAF1: Pilot qHTS (AID 504865);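 note: rhodamine fluorescence freed from ubiquitin-rhodamine substrate followed over time; top concentration of the series differs between compounds; % is set by controls: 0 for no effect and ±100 for the full control effect; nearly all actives have a fitted effect of over 35% in size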
In short: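 USP1/UAF1 complex (1nM) preincubated with compound 15 min at room temperature, then Ub-Rho substrate (150nM final) added. Fluorescence read kinetically at 480/540 nm, 6 reads every 60 seconds. Buffer: 50mM HEPES pH 7.8, 0.5mM EDTA, 0.1 mg/ml BSA, 1mM TCEP, 0.01% Tween-20.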

[29] = molecular target: DNA dC->dU-editing enzyme APOBEC-3G (Homo sapiens) (UniProt Q9HC16); assay: qHTS for inhibitors of Vif-A3G interactions: Validation (AID 588379); note: 0% is about no effect
In short: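 HeLa cells stably expressing Vif and A3G-eYFP, 700 cells/well, incubated overnight at 37 deg C, then exposed to compound overnight at 37 deg C. Inhibition of Vif-mediated degradation read as increased yellow fluorescence (Ex 488/Em 500-530) by laser-scanning cytometry.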

Glucocorticoid receptor (Homo sapiens), sequence (P04150 whole entry, looked up, the tested form may be a part): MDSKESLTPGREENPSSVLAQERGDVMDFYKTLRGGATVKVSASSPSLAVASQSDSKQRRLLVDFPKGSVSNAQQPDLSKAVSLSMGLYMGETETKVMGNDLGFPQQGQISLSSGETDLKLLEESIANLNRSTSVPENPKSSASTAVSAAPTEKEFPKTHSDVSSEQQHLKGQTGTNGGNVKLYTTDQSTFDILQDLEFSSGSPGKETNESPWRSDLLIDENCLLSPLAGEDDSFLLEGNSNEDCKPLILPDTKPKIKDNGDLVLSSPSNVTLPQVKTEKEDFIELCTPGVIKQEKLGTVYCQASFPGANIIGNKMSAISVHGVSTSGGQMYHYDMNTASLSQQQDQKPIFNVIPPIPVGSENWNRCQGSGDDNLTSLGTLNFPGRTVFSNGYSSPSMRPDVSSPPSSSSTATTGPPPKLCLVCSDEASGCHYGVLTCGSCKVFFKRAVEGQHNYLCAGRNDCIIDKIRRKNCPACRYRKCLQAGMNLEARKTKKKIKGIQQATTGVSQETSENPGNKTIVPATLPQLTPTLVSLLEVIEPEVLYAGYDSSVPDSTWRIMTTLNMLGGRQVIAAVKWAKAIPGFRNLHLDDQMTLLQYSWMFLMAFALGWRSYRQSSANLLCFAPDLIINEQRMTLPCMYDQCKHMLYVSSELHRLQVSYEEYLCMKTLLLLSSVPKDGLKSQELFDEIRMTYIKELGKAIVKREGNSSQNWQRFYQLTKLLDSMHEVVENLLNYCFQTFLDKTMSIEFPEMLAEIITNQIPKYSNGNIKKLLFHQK
Glutathione peroxidase 1 (Homo sapiens), sequence (P07203 whole entry, looked up): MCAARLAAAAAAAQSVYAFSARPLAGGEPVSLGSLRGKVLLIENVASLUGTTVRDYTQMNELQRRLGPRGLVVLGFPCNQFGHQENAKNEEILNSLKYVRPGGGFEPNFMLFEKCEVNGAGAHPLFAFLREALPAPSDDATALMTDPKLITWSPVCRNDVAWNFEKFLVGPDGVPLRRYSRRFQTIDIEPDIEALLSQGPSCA
Muscarinic acetylcholine receptor M1 (Rattus norvegicus), sequence (P08482 whole entry, looked up): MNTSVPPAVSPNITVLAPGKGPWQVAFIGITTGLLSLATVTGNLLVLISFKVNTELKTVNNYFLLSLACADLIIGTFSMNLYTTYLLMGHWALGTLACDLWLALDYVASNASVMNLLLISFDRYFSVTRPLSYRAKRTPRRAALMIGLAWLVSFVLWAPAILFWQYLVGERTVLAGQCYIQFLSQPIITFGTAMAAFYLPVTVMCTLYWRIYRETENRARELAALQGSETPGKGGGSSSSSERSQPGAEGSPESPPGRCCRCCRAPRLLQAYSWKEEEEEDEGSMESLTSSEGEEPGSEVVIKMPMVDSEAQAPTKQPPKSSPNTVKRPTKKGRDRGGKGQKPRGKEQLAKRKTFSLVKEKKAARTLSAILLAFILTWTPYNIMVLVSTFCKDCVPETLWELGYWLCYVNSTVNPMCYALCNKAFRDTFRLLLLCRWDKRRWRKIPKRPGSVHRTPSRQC
3',5'-cyclic-AMP phosphodiesterase 4B (Homo sapiens), sequence (Q07343 whole entry, looked up): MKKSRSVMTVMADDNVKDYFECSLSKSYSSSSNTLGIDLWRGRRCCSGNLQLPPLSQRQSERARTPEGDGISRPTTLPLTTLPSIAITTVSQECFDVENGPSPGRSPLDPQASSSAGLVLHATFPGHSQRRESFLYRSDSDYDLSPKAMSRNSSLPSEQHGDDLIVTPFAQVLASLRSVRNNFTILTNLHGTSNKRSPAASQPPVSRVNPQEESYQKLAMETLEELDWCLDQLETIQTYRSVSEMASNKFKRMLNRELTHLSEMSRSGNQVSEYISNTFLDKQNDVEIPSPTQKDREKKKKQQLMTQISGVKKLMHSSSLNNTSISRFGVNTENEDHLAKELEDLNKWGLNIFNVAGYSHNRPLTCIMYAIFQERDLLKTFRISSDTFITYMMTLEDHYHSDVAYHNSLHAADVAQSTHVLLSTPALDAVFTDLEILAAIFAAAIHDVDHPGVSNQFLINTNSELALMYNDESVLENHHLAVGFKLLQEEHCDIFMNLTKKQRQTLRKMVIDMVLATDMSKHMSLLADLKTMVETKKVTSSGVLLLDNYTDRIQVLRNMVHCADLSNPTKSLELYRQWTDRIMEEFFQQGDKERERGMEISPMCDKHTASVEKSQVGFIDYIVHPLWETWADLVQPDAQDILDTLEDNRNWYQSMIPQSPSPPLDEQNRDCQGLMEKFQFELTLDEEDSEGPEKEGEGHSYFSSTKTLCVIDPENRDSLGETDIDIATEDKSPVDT
Nicotinamide N-methyltransferase (Homo sapiens), sequence (P40261 whole entry, looked up): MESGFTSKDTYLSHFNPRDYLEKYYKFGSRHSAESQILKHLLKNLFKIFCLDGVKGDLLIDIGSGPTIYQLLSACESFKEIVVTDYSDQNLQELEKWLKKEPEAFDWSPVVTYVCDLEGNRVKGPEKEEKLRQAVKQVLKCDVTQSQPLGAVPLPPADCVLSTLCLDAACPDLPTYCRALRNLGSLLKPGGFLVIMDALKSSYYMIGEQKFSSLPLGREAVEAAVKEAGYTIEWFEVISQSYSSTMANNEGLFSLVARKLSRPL
Ubiquitin carboxyl-terminal hydrolase 1 (Homo sapiens), sequence (O94782 whole entry, looked up): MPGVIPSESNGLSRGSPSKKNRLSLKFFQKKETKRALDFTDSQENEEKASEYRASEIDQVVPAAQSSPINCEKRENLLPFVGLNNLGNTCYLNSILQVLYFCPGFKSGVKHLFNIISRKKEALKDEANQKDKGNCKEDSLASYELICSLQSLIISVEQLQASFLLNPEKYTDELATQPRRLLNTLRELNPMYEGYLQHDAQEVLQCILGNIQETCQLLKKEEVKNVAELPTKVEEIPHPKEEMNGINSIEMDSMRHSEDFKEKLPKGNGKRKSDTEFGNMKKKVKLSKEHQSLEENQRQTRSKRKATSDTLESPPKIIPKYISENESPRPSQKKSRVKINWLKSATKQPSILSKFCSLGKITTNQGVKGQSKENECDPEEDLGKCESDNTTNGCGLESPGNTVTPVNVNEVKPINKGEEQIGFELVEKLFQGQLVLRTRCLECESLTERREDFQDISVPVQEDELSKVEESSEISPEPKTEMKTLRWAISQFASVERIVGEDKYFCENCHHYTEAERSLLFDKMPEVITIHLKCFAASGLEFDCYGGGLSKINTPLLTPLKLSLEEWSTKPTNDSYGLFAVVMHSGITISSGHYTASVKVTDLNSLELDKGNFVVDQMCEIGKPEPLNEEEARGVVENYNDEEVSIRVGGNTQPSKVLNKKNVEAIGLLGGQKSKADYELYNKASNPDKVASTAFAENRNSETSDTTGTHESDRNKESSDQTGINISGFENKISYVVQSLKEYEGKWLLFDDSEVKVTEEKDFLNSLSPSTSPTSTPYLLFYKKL
Alpha-galactosidase A (Homo sapiens), sequence (P06280 whole entry, looked up): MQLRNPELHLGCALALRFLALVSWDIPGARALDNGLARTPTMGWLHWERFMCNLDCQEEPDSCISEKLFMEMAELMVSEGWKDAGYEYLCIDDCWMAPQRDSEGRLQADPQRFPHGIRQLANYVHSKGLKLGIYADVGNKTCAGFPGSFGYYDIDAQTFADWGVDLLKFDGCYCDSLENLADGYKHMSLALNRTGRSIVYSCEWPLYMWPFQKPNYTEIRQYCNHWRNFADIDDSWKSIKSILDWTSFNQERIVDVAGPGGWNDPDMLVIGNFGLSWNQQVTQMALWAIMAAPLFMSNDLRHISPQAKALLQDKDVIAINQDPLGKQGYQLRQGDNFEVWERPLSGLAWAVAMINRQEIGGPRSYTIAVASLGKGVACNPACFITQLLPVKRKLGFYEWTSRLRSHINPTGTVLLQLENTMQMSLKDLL
Phenylethanolamine N-methyltransferase (Homo sapiens), sequence (P11086 whole entry, looked up): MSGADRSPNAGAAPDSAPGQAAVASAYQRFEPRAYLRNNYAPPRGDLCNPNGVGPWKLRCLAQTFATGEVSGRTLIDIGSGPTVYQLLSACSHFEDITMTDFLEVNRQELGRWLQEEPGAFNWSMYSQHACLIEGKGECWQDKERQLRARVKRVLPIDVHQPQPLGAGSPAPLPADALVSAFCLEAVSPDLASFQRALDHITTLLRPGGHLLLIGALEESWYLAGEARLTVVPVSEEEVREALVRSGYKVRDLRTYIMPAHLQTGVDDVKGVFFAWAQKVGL
DNA dC->dU-editing enzyme APOBEC-3G (Homo sapiens), sequence (Q9HC16 whole entry, looked up): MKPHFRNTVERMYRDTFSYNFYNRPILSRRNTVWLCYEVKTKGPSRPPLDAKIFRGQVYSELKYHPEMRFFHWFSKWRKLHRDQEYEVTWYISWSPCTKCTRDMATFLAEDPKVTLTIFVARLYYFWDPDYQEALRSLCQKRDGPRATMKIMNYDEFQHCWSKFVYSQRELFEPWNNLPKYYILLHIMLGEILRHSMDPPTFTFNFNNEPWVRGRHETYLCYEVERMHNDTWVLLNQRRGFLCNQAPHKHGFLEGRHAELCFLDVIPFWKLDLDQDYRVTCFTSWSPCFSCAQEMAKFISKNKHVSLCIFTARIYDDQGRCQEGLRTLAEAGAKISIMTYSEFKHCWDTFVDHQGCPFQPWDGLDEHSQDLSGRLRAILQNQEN
Catechol O-methyltransferase (Homo sapiens), sequence (P21964 whole entry, looked up): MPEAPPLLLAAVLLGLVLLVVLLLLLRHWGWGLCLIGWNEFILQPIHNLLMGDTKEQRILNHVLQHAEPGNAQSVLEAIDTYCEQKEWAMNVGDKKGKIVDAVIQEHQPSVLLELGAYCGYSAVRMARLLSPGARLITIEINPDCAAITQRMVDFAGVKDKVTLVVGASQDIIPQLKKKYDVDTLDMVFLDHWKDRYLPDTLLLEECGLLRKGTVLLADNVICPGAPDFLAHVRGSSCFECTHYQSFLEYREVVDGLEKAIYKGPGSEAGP
Phospholipid hydroperoxide glutathione peroxidase GPX4 (Homo sapiens), sequence (P36969 whole entry, looked up): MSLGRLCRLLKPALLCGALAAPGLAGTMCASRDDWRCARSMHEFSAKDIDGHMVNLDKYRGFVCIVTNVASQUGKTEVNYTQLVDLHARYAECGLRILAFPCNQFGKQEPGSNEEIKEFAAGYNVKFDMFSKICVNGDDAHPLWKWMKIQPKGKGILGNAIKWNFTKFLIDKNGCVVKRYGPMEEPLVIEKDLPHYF

SMILES: O=C(O)C1NCCN(C(=O)c2ccc3c(ccc4ccccc43)c2)C1C(=O)O (stereo not given)
- Potency [1]: inactive
- Potency [2]: inactive
- Potency [3]: inactive
- max response [4]: 28.7% (inactive)

SMILES: CNc1cc2c(Nc3cccc(Br)c3)ncnc2cn1
- Potency [1]: inactive
- Potency [2]: 35.5 µM (active)
- Potency [3]: 2 µM (active)
- Potency [5]: 14.6 µM (active)
- Potency [6]: 20.6 µM (active)
- activity [7]: -38.7%
- Potency [8]: 30.4 µM (active)
- activity [9]: -23.8%
- activity [10]: -74.4%
- Potency [11]: inactive

SMILES: COc1ccc(S(=O)(=O)N(CCO)c2ccccc2CN(C)C/C=C/c2ccc(Cl)cc2)cc1
- Potency [1]: inactive
- Potency [12]: inactive
- Potency [5]: 7.42 µM (active)
- Potency [6]: 8.33 µM (active)
- Potency [11]: inactive
- Potency [13]: inactive
- Z-AUC [14]: -0.289 (inactive)
- Z-AUC ([14]; measured here: PEO1 parental Z-AUC): -0.166
- Z-AUC ([14]; measured here: PEO4 Z-AUC): 0.482

SMILES: NCCC(=O)c1ccccc1N
- Potency [1]: inactive
- Potency [15]: inactive

SMILES: O=C1N=C(O)CN1/N=C\c1ccc(-c2ccc([N+](=O)[O-])cc2)o1
- activity change, negative = inhibition ([16]; at 17.2 µM (top of the series)): -13.8% (inactive)
- activity change, negative = inhibition ([16]; at 38 µM (top of the series)): -14.1% (inactive)
- activity, negative = inhibition ([17]; at 17.2 µM (top of the series)): 9.37% (inactive)
- activity, negative = inhibition ([17]; at 38 µM (top of the series)): -4.41% (inactive)
- Potency [18]: > 46 µM (inactive) and > 20.6 µM (inactive)
- Potency [19]: > 46 µM (inactive) and > 20.6 µM (inactive)
- Potency [20]: inactive
- Potency [21]: inactive
- Potency [22]: inactive
- Potency [23]: inactive
- Potency [24]: inactive
- outcome [25]: inactive
- outcome [26]: inactive
- activity change, negative = inhibition ([27]; at 25.7 µM (top of the series)): 3.41% (inactive)
- max response ([27]; measured here: cell count channel max response): 3.82%
- max response ([27]; measured here: lipid channel max response): 7.61%
- Potency [28]: inactive
- Potency [29]: inactive
- Potency [1]: inactive
- Potency [2]: inactive
